Screening data (PubChem BioAssay)
Shown are actives, neighbours in structure and some others; about 21% of the full set was active somewhere.
Pf growth 96h = Primary qHTS for delayed death inhibitors of the malarial parasite plastid, 96 hour incubation; P. falciparum luciferase reporter growth, 96 h; Potency, µM (top dose mostly 28.7 µM), for inactives: top-dose activity change, negative = inhibition, usual class: inhibitors; 320,000 tested, 6.9% active; AID 504834, 2011; also: potency is read from the fitted curve at half-maximal effect; % is scaled to controls: 0 for no effect and ±100 for the full control effect
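Delayed-death screen, second-generation endpoint: infected erythrocytes, 2% hematocrit, 0.05% parasitemia final; 96 hours at 37 C, 5% CO2; luciferase detection reagent; luminescence decrease equals reduced growth.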
HCMV antiviral = qHTS Assay for inhibitors of the human cytomegalovirus (HCMV); HFF cells, HCMV-luciferase reporter, 72 h; stronger effect = lower value; activity change, negative = inhibition, % at 57.5 µM; 410,000 tested, 4.5% active; in the data active = activity change below about -60%; inconclusive = no clear call, values can overlap the other calls; inactive = above about -39%; also: % is scaled to controls: 0 for no effect and ±100 for the full control effect
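Two compound doses tested in HFFs infected with HCMV-luciferase, MOI 1 PFU/cell, 72 h at 37C. Lysate luminescence read with OneGlo; data normalized against buffer-only and 10uM Salinomycin inhibitor controls.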
Shiga inhibitor = A qHTS for Small Molecule Inhibitors of Shiga Toxin; AID 2315, 2010; 290,000 tested, 9.2% active; Vero cells, Shiga toxin protein synthesis inhibition reporter; inhibition, % at 38.7 µM; in the data active = inhibition mostly above about 28%, no sharp cut-off; inactive = mostly below about 43%; also: 0% is about no effect
CHX counter = Cycloheximide Counterscreen for Small Molecule Inhibitors of Shiga Toxin; max response, %; 300,000 tested, 12% active; AID 2314, 2010; cell reporter, cycloheximide protein synthesis inhibition counterscreen; in the data active = max response mostly above about 13%, no sharp cut-off; inactive = mostly below about 14%; also: read at 38.3 µM for the half of the compounds with a filed dose; 0% is about no effect
HCV inh = qHTS Assay for Inhibitors of Hepatitis C Virus (HCV); Huh7.5.1 HCVcc-Cre infection, luciferase reporter, 44 h; Potency, µM (series often up to 41.8 µM), without a hit: at the top dose activity change, negative = inhibition, hits mostly inhibitors; 340,000 tested, 3.4% active; AID 651820, 2012; also: potency is read from the fitted curve at half-maximal effect; % is scaled to controls: 0 for no effect and ±100 for the full control effect
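HCVcc-Cre virus at an moi near 0.5 was added right after compound to cells cultured 4 h from seeding (1,000 cells/well). Luciferase activity was determined 44 h later, 15 min after substrate addition at RT.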
Pf growth 48h = Primary qHTS for delayed death inhibitors of the malarial parasite plastid, 48 hour incubation; Potency, µM (series often up to 28.7 µM), for the others: top-dose activity change, negative = inhibition, actives largely listed as inhibitors; P. falciparum luciferase growth in erythrocytes, 48 h; 310,000 tested, 5.9% active; also: potency is read from the fitted curve at half-maximal effect; % is scaled to controls: 0 for no effect and ±100 for the full control effect
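Erythrocytes infected with P. falciparum carrying an integrated firefly luciferase reporter (2% hematocrit, 0.1% parasitemia final) were exposed to compounds in RPMI 1640 with 0.5% Albumax at 37 C, 5% CO2. Growth inhibition was scored as reduced luminescence.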
* = called active by the depositor; ? = inconclusive; · = not tested or not shown. Unless noted, calls follow the shape of the dose curve; as a rule, active = well fitted inhibition curve with a large enough effect; inconclusive = small, poorly fitted or top-dose-only effect, or another doubt; inactive = no such curve, though single readings can be large or run the other way.

SMILES	Pf growth 96h	HCMV antiviral	Shiga inhibitor	CHX counter	HCV inh	Pf growth 48h
N=c1c(S(=O)(=O)c2ccc(Br)cc2)cc2c(=O)n3ccccc3nc2n1C1CCCC1	12µM*	-21	-7	0	8%	10µM*
CC(C)c1ccc(NC(=O)CCNS(=O)(=O)c2ccc3c(c2)CCCC(=O)N3)cc1	·	-12	·	·	·	·
Cc1c(-c2ccco2)[n+](=O)c2c(n1[O-])CCC2	15µM*	-7	2	4	4%	18%
O=C1C(=O)N(C2CCN(S(=O)(=O)c3ccccc3)CC2)CCN1Cc1ccccc1	·	5	·	·	·	·
COc1ccc(-c2nc3ccc(Cl)cn3c2Cc2ccsc2)cc1OC	·	-16	·	·	·	·
Cc1ccc(SCc2nc(-c3ccccn3)no2)cc1	-3%	21	69*	25*	-8%	139%
CCN(CC)c1ccc(/C=N/NC(=O)c2cnccn2)cc1	?	?	108*	42*	-14%	310%
O=C(Nc1ccc(N2CCOCC2)c(Cl)c1)c1cccnc1Cl	?	13	14	6	-8%	?
Cc1ccc(NC(=O)CN(C)C(=O)c2cc3c(s2)CCCCC3)cc1	31%	0	·	·	?	5%
COc1ccc(C(CC(=O)Nc2cc(C)ccn2)N2Cc3ccccc3C2=O)cc1 (stereo not drawn)	4%	-31	-1	-3	-12%	-23%
CCOc1ccc(OCC)c(NS(=O)(=O)c2c(C(=O)N3CCC(C)CC3)c(C)n(C)c2C)c1	·	10	·	·	·	·
O=C1c2ccccc2C(Nc2ccc(Cl)cn2)N1c1cccnc1 (stereo not drawn)	-5%	-23	-10	-6	6%	·
O=C(COc1ccc(Br)cc1)Nc1ccc(S(=O)(=O)Nc2ccccn2)cc1	?	-70*	-13	-2	-10%	11%
COc1cc(C(=O)OCC(=O)Nc2sccc2C(N)=O)cc(OC)c1OC	9%	52	9	10	?	-10%
CCOc1ccc(NC(=O)CCc2ccc(C)o2)cc1	3%	27	59	12	-8%	21%
O=C(Nc1ccon1)c1csc2ccccc12	·	19	31	9.7*	-5%	-9%
COc1ccc2nc(Nc3ccc4c(c3)OCO4)sc2c1	1%	31	45*	39*	?	159%
COc1ccc(S(=O)(=O)N2CCCOC2CNC(=O)C(=O)NCCCN2CCOCC2)cc1C (stereo not drawn)	26%	-12	14	-1	-4%	12%
Cc1cc(/C=C2\C(=N)N3N=CSC3=NC2=O)c(C)n1Cc1ccccc1	52%	43	52	14*	-5%	5%
N#CC1=C2SCN(C3CCCCC3)CN2C(=O)CC1c1c(F)cccc1Cl (stereo not drawn)	·	1	·	·	·	·
CN(CCN1CCOCC1)Cc1nc(-c2ccccc2)no1	18%	32	14	12*	22%	-1%
COc1ccccc1OCC(=O)NCC(c1ccc(Cl)cc1)N1CCOCC1 (stereo not drawn)	·	-13	·	·	·	·
CCn1c(SCc2ccc([N+](=O)[O-])cc2)nnc1C(C)NC(=O)c1ccc(C)cc1 (stereo not drawn)	10µM*	-28	-12	-7	11%	-9%
O=C(O)c1cc(NCc2cc(O)ccc2O)ccc1O	·	·	2	12	·	·
CCN1C(=O)NC2C1N(S(C)(=O)=O)CCN2S(C)(=O)=O (stereo not drawn)	23%	-34	-11	2	4%	6%
COc1cc2c(cc1OC)C(c1ccccc1N)=NCC2	1µM*	5	-3	-3	9%	2.9µM*
